# In PubChem BioAssay AID1030 (National Center for Advancing Translational Sciences (NCATS), 2008):
# Screen size: about 220,000 compounds; about 16,000 (7.3%) were called active. Inconclusive results (about 25%) are left out. Shown is part of a subset that was picked to be rich in actives. Unmarked numbers belong to inactive results. Calls come from the whole dose curve; as a rule, active = well fitted inhibition curve with a large enough effect (not every such curve was filed as active); inconclusive = small, poorly fitted or top-dose-only effect, or another doubt; inactive = no such curve, though single readings can be large or run the other way.
# Biological target: Aldehyde dehydrogenase 1A1 (Homo sapiens) (UniProt P00352)
# Assay: qHTS Assay for Inhibitors of Aldehyde Dehydrogenase 1 (ALDH1A1);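 for activity, negative = inhibition: plate controls were no enzyme wells and a reference inhibitor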
# Settings: Purified ALDH1A1, NADH fluorescence, propionaldehyde substrate; series mostly up to 75.3 µM; activity, negative = inhibition: at the top concentration
# Potency is the fitted concentration of half-maximal effect.
# Aldehyde dehydrogenase 1A1 (Homo sapiens), sequence (P00352 whole entry, looked up): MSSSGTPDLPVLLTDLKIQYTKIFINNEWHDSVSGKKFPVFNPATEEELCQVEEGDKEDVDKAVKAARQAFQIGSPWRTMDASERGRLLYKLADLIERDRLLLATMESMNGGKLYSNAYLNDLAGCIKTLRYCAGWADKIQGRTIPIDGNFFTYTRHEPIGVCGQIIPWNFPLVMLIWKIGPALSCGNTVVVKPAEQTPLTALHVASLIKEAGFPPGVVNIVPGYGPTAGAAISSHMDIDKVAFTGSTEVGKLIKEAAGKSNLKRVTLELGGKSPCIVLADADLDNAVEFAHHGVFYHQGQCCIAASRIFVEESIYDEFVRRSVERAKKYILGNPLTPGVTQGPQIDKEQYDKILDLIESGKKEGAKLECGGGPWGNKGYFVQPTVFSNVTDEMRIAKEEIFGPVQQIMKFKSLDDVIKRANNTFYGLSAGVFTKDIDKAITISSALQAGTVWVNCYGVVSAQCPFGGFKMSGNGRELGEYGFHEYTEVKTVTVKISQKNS
SMILES,"activity, negative = inhibition",Potency
COC(=O)COc1ccc(C2NC(=O)NC(C)=C2C(=O)NCc2ccccc2)cc1OC (stereo unspecified),19.6%,–
COc1ccc(CNC(=O)CCn2cccc2)cc1,-2.66%,–
CCN(CC)S(=O)(=O)c1ccc(Cl)c(NC(=O)c2ccncc2)c1,–,12.6 µM (active)
OCCNCc1cccc(OCc2ccccc2Cl)c1,6.58%,–
O=C(O)C1CC=CCC1C(=O)Nc1ccccc1C(=O)N1CCN(c2ccccc2)CC1 (stereo unspecified),3.98%,–
CCCCN(CC)CCNC(=O)c1[nH]c(C)c(C(C)=O)c1C,–,10 µM (active)
Cc1cccc(NC(=S)Nc2ccc(Br)cc2)c1,-3.49%,–
COc1ccc(C(=O)NC(=S)Nc2ccc(Cl)cn2)cc1OC,10%,–
CCOc1ccc(-n2cnc3c(=O)[nH]c(N)nc32)cc1,6.63%,–
O=C(NCc1ccc(Cl)cc1)c1cc(=O)nc2sc(-c3ccccc3)nn12,–,5.01 µM (active)
COc1ccc(OCCCn2cccc2/C=C2/C(=N)N3OC(C)=CC3=NC2=O)cc1,-8.86%,–
COc1cc(OC)c2c(-c3cccc(-c4cccc(N)c4)c3)cc(=O)oc2c1,10.4%,–
COc1ccc(Br)c2c1C(=O)CC2,2.29%,–
CC(O)c1cccc(NC(=O)Cc2cccc3ccccc23)c1 (stereo unspecified),-2.39%,–
COc1ccc(C(=O)COC(=O)COc2ccc(C)c(C)c2)cc1,-12.5%,–
CCOC(=O)C1CCc2nc3ccccc3c(=O)n21 (stereo unspecified),12.2%,–
Cc1ccc(S(=O)(=O)/N=S(\C)C(C)C)cc1 (stereo unspecified),13.2%,–
CCCOc1ccc(C2c3c(oc4cc(C)c(C)cc4c3=O)C(=O)N2CCCN2CCOCC2)cc1 (stereo unspecified),–,3.98 µM (active)
O=S(=O)(Nc1cc(S(=O)(=O)N2CCOCC2)ccc1N1CCCC1)c1cccs1,–,0.398 µM (active)
CNc1nnc(-c2ccco2)s1,-9.61%,–
Cc1cc2nc3c(=O)n(Cc4ccccc4)c(=O)[nH]c3nc2cc1N,–,12.6 µM (active)
Cc1ccccc1CSc1nnc(-c2ccccc2)c(=O)[nH]1,1.62%,–
O=C(CSC(=S)N1CCCCC1)c1c(F)cccc1F,–,12.6 µM (active)
CCN(CC)C(=O)c1sc(NC(=O)c2ccco2)c(C#N)c1C,2.09%,–
COc1cc(SC)ccc1C(=O)Nc1nc(C)cs1,7.61%,–
COc1ccc(C2=NN(c3ccccc3)C(c3cccs3)C2)cc1 (stereo unspecified),14.6%,–

SMILES,"activity, negative = inhibition",Potency
Cc1ccc(S(=O)(=O)N2CCCC2C(=O)OCc2nc3sc(C)c(C)c3c(=O)[nH]2)cc1 (stereo unspecified),-11.1%,–
COc1ccc(N(C(=O)c2cccnc2)S(=O)(=O)c2ccc3c(c2)n(C)c(=O)n3C)cc1,-5.62%,–
O=C(CNC(=O)C(c1ccccc1)c1ccccc1)N/N=C\c1ccc2c(c1)OCO2,4.74%,–
Cc1ccc(NC2=C(Cl)C(=O)OC2OC(=O)c2ccccc2C)cc1 (stereo unspecified),-0.981%,–
Cc1ccccc1-n1nnnc1SCCCC(=O)c1ccc(F)cc1,–,0.0794 µM (active)
O=C(Nc1ccc(C(=O)O)cc1)/C(=C/c1ccc([N+](=O)[O-])cc1)NC(=O)c1ccccc1,3.09%,–
COc1ccc(C(=O)Nc2cc(C)ccc2NC(=O)COc2ccccc2)cc1,–,3.98 µM (active)
COc1ccc(-c2[nH]ncc2CN(C)Cc2c(C)n[nH]c2C)c(OC)c1,3.76%,–
CCOC(=O)c1c(NC(=S)NC(=O)/C=C/c2cccs2)sc(C)c1C,3.03%,–
CCOc1ccc(Nc2nc(Cc3nnc(SCC(=O)NC4CCCC4)n3C)cs2)cc1,-1.4%,–
COc1ccccc1NC(=O)CSc1nnc(C)n1CC1CCCO1 (stereo unspecified),-9.88%,–
N=c1c2c3c(sc2nc2n1CCCCC2)CCCC3,1.81%,–
Cc1ccc(NC(=O)c2oc3ccccc3c2C)c([N+](=O)[O-])c1,0.651%,–
COc1ccc(Cc2nnc(NC(=O)c3cc(OC)c(OC)c(OC)c3)s2)cc1OC,-5.76%,–
CCCC(=O)OCC(=O)Nc1cc(Cl)ccc1[N+](=O)[O-],-0.69%,–
Fc1ccc(Nc2nnns2)cc1,–,2 µM (active)
O=C(CNC1CCCCC1)NCC1(c2ccccc2)CCCC1,3.69%,–
CSc1ccc(/C=N/N2CCN(Cc3ccccc3Cl)CC2)cc1,3.55%,–
CC(C)NC(=O)NC(=O)CSc1nnc(-c2ccccc2F)n1N,5.19%,–
O=C(COc1ccc2c(C(F)(F)F)cc(=O)oc2c1)Nc1ccc2c(c1)OCCO2,-0.303%,–
COc1ccc(F)c(-c2nc(CN3CCC(c4ccccc4)CC3)c(C)o2)c1,-4.43%,–
Nc1nc(SCc2ccccc2Cl)n[nH]1,0.779%,–
Cc1cc(C)c2nc(SCC(=O)N(C)C3CCS(=O)(=O)C3)cc(C)c2c1 (stereo unspecified),-4.71%,–
CC1CCCC(NC(=O)c2cccc(N3CCCC3=O)c2)C1C (stereo unspecified),-7.12%,–
COc1cccc(/C=N/NC(=O)c2cccc([N+](=O)[O-])c2)c1OS(=O)(=O)c1ccc(C)cc1,-5.06%,–
